Calls of active or inactive are those of the source. The calls were made as follows: active = hit-call score of the fitted dose curve at least 0.9, where 1 is the maximum; inactive = score below 0.9.
Assays:
Conditions in all cases: mRNA level, 48 h; actives raise or lower the signal
[1] = read-out: Cytochrome P450 7A1 (Homo sapiens) (UniProt P22680); experiment: LTEA_HepaRG_CYP7A1: Life Technologies and Expression Analysis (LTEA) Assay for Cytochrome P450 7A1 (CYP7A1) using HepaRG (AID 2283496)
Procedure, shortened: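 HepaRG cells plated 48 h, then switched to serum-free induction medium and exposed in duplicate for 48 h to 8-point half-log series from 100 uM in 0.5% DMSO. CYP7A1 mRNA by qRT-PCR (TaqMan), normalized to ACTB/GAPDH/POLR2A; bidirectional fit versus DMSO.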

[2] = read-out: Glutathione S-Transferase (GSTA2), GSTA2 (gene 2939); experiment: LTEA_HepaRG_GSTA2: Life Technologies and Expression Analysis (LTEA) Assay for Glutathione S-Transferase (GSTA2) using HepaRG (AID 2283497)
Procedure, shortened: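 Human HepaRG cells, plated 48 h, then exposed in serum-free induction medium for 48 h to eight half-log concentrations up to 100 uM in 0.5% DMSO, duplicate. GSTA2 mRNA by qRT-PCR, normalized to ACTB/GAPDH/POLR2A; bidirectional fit versus DMSO.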

[3] = read-out: Glutamate-cysteine ligase catalytic (GCLC), GCLC (gene 2729); experiment: LTEA_HepaRG_GCLC: Life Technologies and Expression Analysis (LTEA) Assay for Glutamate-cysteine ligase catalytic (GCLC) using HepaRG (AID 2283498)
Procedure, shortened: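 Differentiated human HepaRG cells, plated 48 h then switched to serum-free induction medium, were exposed in duplicate for 48 h to 8 half-log concentrations topping at 100 uM in 0.5% DMSO. GCLC mRNA was quantified by qRT-PCR against ACTB, GAPDH and POLR2A.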

[4] = read-out: growth arrest and DNA damage 45 (GADD45G), GADD45G (gene 10912); experiment: LTEA_HepaRG_GADD45G: Life Technologies and Expression Analysis (LTEA) Assay for growth arrest and DNA damage 45 (GADD45G) using HepaRG (AID 2283499)
Procedure, shortened: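 Differentiated human HepaRG cells in serum-free induction medium were exposed for 48 h to 8 half-log concentrations up to 100 uM in 0.5% DMSO, in duplicate. GADD45G mRNA was measured by TaqMan qRT-PCR, normalised to ACTB, GAPDH and POLR2A, and fitted bidirectionally against DMSO.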

[5] = read-out: Glutamate-cysteine ligase regulatory (GCLM), GCLM (gene 2730); experiment: LTEA_HepaRG_GCLM: Life Technologies and Expression Analysis (LTEA) Assay for Glutamate-cysteine ligase regulatory (GCLM) using HepaRG (AID 2283500)
Procedure, shortened: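 Differentiated HepaRG cells exposed 48 h in serum-free induction medium to eight half-log concentrations up to 100 uM (0.5% DMSO). GCLM mRNA by TaqMan qRT-PCR, normalized to ACTB, GAPDH and POLR2A; bidirectional fit versus DMSO.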

[6] = read-out: Glutathione S-transferase M3 (GSTM3), GSTM3 (gene 2947); experiment: LTEA_HepaRG_GSTM3: Life Technologies and Expression Analysis (LTEA) Assay for Glutathione S-transferase M3 (GSTM3) using HepaRG (AID 2283501)
Procedure, shortened: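 Differentiated HepaRG cells in serum-free induction medium were exposed in duplicate for 48 h to 8 half-log concentrations up to 100 uM in 0.5% DMSO. GSTM3 mRNA was measured by TaqMan qRT-PCR, normalized to ACTB/GAPDH/POLR2A, and fitted bidirectionally versus DMSO.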

[7] = read-out: Heat shock 70 kDa protein 1 (HSPA1A), gene 3303; experiment: LTEA_HepaRG_HSPA1A: Life Technologies and Expression Analysis (LTEA) Assay for Heat shock 70 kDa protein 1 (HSPA1A) using HepaRG (AID 2283502)
Procedure, shortened: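 Human HepaRG cells in serum-free induction medium were exposed in duplicate for 48 h to 8 half-log concentrations, highest 100 uM, in 0.5% DMSO. HSPA1A mRNA read by TaqMan qRT-PCR, normalized to ACTB, GAPDH, POLR2A, fitted bidirectionally against DMSO.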

[8] = read-out: Hypoxia-inducible factor 1-alpha (Homo sapiens) (UniProt Q16665); experiment: LTEA_HepaRG_HIF1A: Life Technologies and Expression Analysis (LTEA) Assay for Hypoxia-inducible factor 1 (HIF1A) Trancription factor using HepaRG (AID 2283503)
Procedure, shortened: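 Differentiated HepaRG cells in serum-free induction medium exposed 48 h, in duplicate, to 8-point half-log series from 100 uM in 0.5% DMSO. HIF1A mRNA measured by TaqMan qRT-PCR, normalized to ACTB/GAPDH/POLR2A, fitted bidirectionally versus DMSO.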

[9] = read-out: 3-Hydroxy-3-Methylglutaryl-CoA Synthase 2 (HMGCS2), HMGCS2 (gene 3158); experiment: LTEA_HepaRG_HMGCS2: Life Technologies and Expression Analysis (LTEA) Assay for 3-Hydroxy-3-Methylglutaryl-CoA Synthase 2 (HMGCS2) using HepaRG (AID 2283504)
Procedure, shortened: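 Differentiated human HepaRG cells were exposed in duplicate for 48 h in serum-free induction medium to eight concentrations (top 100 uM, half-log steps, 0.5% DMSO). HMGCS2 mRNA was quantified by TaqMan qRT-PCR, normalised to ACTB, GAPDH and POLR2A, then fitted bidirectionally against DMSO.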

[10] = read-out: HGF (gene 3082); experiment: LTEA_HepaRG_HGF: Life Technologies and Expression Analysis (LTEA) Assay for Hepatocyte Growth Facto (HGF) using HepaRG (AID 2283505)
Procedure, shortened: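 Differentiated human HepaRG cells in serum-free induction medium were exposed in duplicate for 48 h to eight concentrations (top 100 uM, half-log steps, 0.5% DMSO). HGF mRNA was quantified by qRT-PCR, normalized to ACTB, GAPDH and POLR2A.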

[11] = read-out: Insulin Like Growth Factor 1 (IGF1), IGF1 (gene 3479); experiment: LTEA_HepaRG_IGF1: Life Technologies and Expression Analysis (LTEA) Assay for Insulin Like Growth Factor 1 (IGF1) using HepaRG (AID 2283506)
Procedure, shortened: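 Differentiated HepaRG cells in serum-free induction medium, exposed 48 h in duplicate to 8 half-log concentrations up to 100 uM in 0.5% DMSO. IGF1 mRNA by Fluidigm qRT-PCR, normalised to ACTB, GAPDH and POLR2A.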

[12] = read-out: Intercellular Adhesion Molecule 1 (ICAM1), ICAM1 (gene 3383); experiment: LTEA_HepaRG_ICAM1: Life Technologies and Expression Analysis (LTEA) Assay for Intercellular Adhesion Molecule 1 (ICAM1) using HepaRG (AID 2283507)
Procedure, shortened: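 Differentiated HepaRG cells in serum-free induction medium were exposed in duplicate for 48 h to eight half-log concentrations up to 100 uM in 0.5% DMSO. Transcript levels were measured by qRT-PCR normalized to ACTB, GAPDH and POLR2A; bidirectional fits relative to DMSO.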

[13] = read-out: Insulin-like growth factor-binding protein 1 (IGFBP1), IGFBP1 (gene 3484); experiment: LTEA_HepaRG_IGFBP1: Life Technologies and Expression Analysis (LTEA) Assay for Insulin-like growth factor-binding protein 1 (IGFBP1) using HepaRG (AID 2283508)
Procedure, shortened: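 Differentiated human HepaRG cells in serum-free induction medium were exposed in duplicate for 48 h to eight concentrations, top 100 uM with half-log dilutions, in 0.5% DMSO. Transcript levels came from qRT-PCR normalised to ACTB, GAPDH and POLR2A, fitted bidirectionally against DMSO.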

[14] = read-out: Interleukin 6 (IL6), IL6 (gene 3569); experiment: LTEA_HepaRG_IL6: Life Technologies and Expression Analysis (LTEA) Assay for Interleukin 6 (IL6) using HepaRG (AID 2283509)
Procedure, shortened: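 Differentiated human HepaRG cells, plated 48 h then switched to serum-free induction medium, were exposed in duplicate for 48 h to eight half-log concentrations up to 100 uM in 0.5% DMSO. IL6 mRNA measured by qRT-PCR, normalized to ACTB/GAPDH/POLR2A.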

[15] = read-out: Interleukin 6 Receptor (IL6R), IL6R (gene 3570); experiment: LTEA_HepaRG_IL6R: Life Technologies and Expression Analysis (LTEA) Assay for Interleukin 6 Receptor (IL6R) using HepaRG (AID 2283510);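 as to AC50: TaqMan qRT-PCR signal normalized to ACTB GAPDH and POLR2A housekeeping genes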
Procedure, shortened: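 Differentiated HepaRG cells, plated 48 h, then exposed in duplicate for 48 h in serum-free induction medium to 8 half-log concentrations (top 100 uM, 0.5% DMSO). IL6R mRNA measured by TaqMan qRT-PCR, normalized to ACTB/GAPDH/POLR2A; bidirectional fit vs DMSO.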

[16] = read-out: Potassium channel subfamily K member 1 (KCNK1), KCNK1 (gene 3775); experiment: LTEA_HepaRG_KCNK1: Life Technologies and Expression Analysis (LTEA) Assay for Potassium channel subfamily K member 1 (KCNK1) using HepaRG (AID 2283511)
Procedure, shortened: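 Differentiated human HepaRG cells in serum-free induction medium were exposed in duplicate for 48 h to 8 half-log concentrations up to 100 uM in 0.5% DMSO. KCNK1 mRNA was measured by TaqMan qRT-PCR, normalized to ACTB, GAPDH and POLR2A, and fitted bidirectionally versus DMSO.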

[17] = read-out: Keratin 19 (KRT19), KRT19 (gene 3880); experiment: LTEA_HepaRG_KRT19: Life Technologies and Expression Analysis (LTEA) Assay for Keratin 19 (KRT19) using HepaRG (AID 2283512)
Procedure, shortened: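 Differentiated human HepaRG cells, plated 48 h, were exposed in duplicate for 48 h in serum-free induction medium to eight half-log concentrations up to 100 uM in 0.5% DMSO. KRT19 mRNA was quantified by qRT-PCR, normalized to ACTB, GAPDH and POLR2A, and fitted bidirectionally versus DMSO.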

[18] = read-out: Lipase C (LIPC), LIPC (gene 3990); experiment: LTEA_HepaRG_LIPC: Life Technologies and Expression Analysis (LTEA) Assay for Lipase C (LIPC) using HepaRG (AID 2283514)
Procedure, shortened: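 Differentiated human HepaRG cells in serum-free induction medium were exposed in duplicate for 48 h to eight concentrations (top 100 uM, half-log steps, 0.5% DMSO). LIPC mRNA was quantified by TaqMan qRT-PCR, normalized to ACTB, GAPDH and POLR2A, with bidirectional fitting versus DMSO.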

[19] = read-out: Lipoprotein lipase (LPL), LPL (gene 4023); experiment: LTEA_HepaRG_LPL: Life Technologies and Expression Analysis (LTEA) Assay for Lipoprotein lipase (LPL) using HepaRG (AID 2283515)
Procedure, shortened: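 Differentiated human HepaRG cells in serum-free induction medium were exposed in duplicate for 48 h to eight half-log concentrations (top 100 uM) in 0.5% DMSO. LPL mRNA was quantified by TaqMan qRT-PCR, normalized to ACTB, GAPDH and POLR2A.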

[20] = read-out: JUN Transcription Factor, JUN (gene 3725); experiment: LTEA_HepaRG_JUN: Life Technologies and Expression Analysis (LTEA) Assay for JUN Transcription Factor using HepaRG (AID 2283513)
Procedure, shortened: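 HepaRG cells, 48 h post-plating, exposed 48 h in serum-free induction medium to 8-point half-log series (top 100 uM, 0.5% DMSO), duplicate; mRNA by qRT-PCR (TaqMan, Fluidigm), normalized to ACTB/GAPDH/POLR2A; bidirectional fit vs DMSO.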

Measured: AC50

Hypoxia-inducible factor 1-alpha (Homo sapiens), sequence (Q16665 whole entry, looked up): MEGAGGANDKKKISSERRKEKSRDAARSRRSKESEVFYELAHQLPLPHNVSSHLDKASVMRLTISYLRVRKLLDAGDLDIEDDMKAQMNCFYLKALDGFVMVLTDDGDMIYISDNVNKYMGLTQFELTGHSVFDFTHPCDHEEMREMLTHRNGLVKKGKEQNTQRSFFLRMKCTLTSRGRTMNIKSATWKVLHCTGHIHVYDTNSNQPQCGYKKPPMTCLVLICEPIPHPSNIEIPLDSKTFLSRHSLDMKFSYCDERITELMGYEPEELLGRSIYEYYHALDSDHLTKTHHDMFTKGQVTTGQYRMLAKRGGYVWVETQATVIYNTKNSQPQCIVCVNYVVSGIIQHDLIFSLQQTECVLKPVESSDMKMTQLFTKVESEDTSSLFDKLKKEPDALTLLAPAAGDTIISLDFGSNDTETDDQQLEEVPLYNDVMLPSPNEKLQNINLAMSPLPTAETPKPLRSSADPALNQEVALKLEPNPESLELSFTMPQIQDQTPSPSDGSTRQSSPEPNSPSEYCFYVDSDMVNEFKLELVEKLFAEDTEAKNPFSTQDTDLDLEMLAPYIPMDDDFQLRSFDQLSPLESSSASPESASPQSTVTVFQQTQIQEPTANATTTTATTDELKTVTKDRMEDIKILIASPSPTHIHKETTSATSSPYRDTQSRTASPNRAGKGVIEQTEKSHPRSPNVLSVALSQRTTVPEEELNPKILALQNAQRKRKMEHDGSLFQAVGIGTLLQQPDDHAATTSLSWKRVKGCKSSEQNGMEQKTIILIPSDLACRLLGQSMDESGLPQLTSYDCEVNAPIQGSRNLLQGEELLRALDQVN

CCCCCCCCCC(=O)O
not listed: [20]
inactive: all other assays above

NC(=O)c1nc(-c2cccc(-c3cc(F)ccc3OCC(F)(F)C(F)(F)F)c2)n[nH]1
active: [8] 87.2 µM | [9] 50 µM | [10] 77.2 µM | [11] 83.2 µM | [13] 78.1 µM | [14] 78.6 µM | [17] 12.1 µM
not listed: [7] | [20]
inactive: all other assays above

O=C1O[C@H]([C@@H](O)CO)C(O)=C1O
not listed: [17] | [20]
inactive: all other assays above

CC1(C)NC(=O)N(c2ccc([N+](=O)[O-])c(C(F)(F)F)c2)C1=O
inactive: [6] | [7] | [10] | [12] | [15] | [16] | [20]
active: [1] 90.1 µM | [2] 78.4 µM | [3] 83.4 µM | [4] 77.4 µM | [5] 70.9 µM | [9] 76.6 µM | [11] 69.2 µM | [13] 90.2 µM | [14] 83.7 µM | [17] 67.8 µM | [18] 89.7 µM | [19] 76.2 µM

CC(=O)N1CCN(c2ccc(OC[C@H]3CO[C@](Cn4ccnc4)(c4ccc(Cl)cc4Cl)O3)cc2)CC1
active: [1] 12.9 µM | [2] 11.3 µM | [3] 65.5 µM | [5] 88.7 µM | [6] 22.7 µM | [7] 79.5 µM | [9] 12.4 µM | [11] 12.4 µM | [12] 26.6 µM | [13] 15.1 µM | [14] 31.2 µM | [15] 13.9 µM | [17] 12.2 µM | [18] 18.3 µM | [19] 86.3 µM
inactive: [4]
